This is a sample that favours compounds with a hit; in the whole collection about 2.3% have one here.
CHO-K1 Ca antag – M1 antagonist counterscreen hit in parental CHO-K1 cells. ATP-induced calcium, Fluo-8 fluorescence. inhibition, % at 3 µM. 360,000 tested, 0.6% active. AID 602250;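 active means inhibition above a per-plate cutoff, the plate's mean sample inhibition plus 3 SD, cut at about 24% in these data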;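 further: 0% = DMSO plus EC80 ATP and 100% = DMSO alone without ATP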
CHRM1 PAM – human M1 muscarinic receptor positive allosteric modulators, primary screen, CHO-K1 cells, Fluo-8 calcium fluorescence, 1536-well; Muscarinic acetylcholine receptor M1 (Homo sapiens), P11229; CHO-K1 hM1, ACh EC20; 0% = ACh EC20, 100% = maximal ACh; activation, % at 3 µM; 360,000 tested, 0.088% active; AID 588819, 2011; in the data active means activation above about 19%, passing the limit was not always enough
Target sequence (P11229 whole entry, looked up): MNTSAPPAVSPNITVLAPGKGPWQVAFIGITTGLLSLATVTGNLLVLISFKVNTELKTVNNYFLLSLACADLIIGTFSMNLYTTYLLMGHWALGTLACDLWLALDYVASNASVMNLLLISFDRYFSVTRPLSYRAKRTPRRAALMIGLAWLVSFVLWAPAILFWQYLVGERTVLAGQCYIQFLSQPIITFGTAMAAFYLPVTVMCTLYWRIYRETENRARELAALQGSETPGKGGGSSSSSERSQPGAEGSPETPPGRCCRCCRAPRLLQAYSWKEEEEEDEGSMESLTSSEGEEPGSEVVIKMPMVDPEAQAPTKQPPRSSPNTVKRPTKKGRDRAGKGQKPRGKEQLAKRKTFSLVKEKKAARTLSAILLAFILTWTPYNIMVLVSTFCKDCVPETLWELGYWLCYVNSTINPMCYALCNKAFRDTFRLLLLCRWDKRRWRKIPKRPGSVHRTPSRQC
M1 ag – human M1 muscarinic receptor agonists, primary screen, Fluo-8 calcium fluorescence, CHO-K1 cells, HTS; Muscarinic acetylcholine receptor M1 (Homo sapiens), P11229; CHO-K1 hM1, agonist mode; 0% DMSO, 100% acetylcholine EC100; activation, % at 3 µM; 360,000 tested, 0.33% active; AID 588814, 2011;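 active means activation above the run's mean compound activation plus 3 SD, cut at about 16% in these data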;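 further: peak over basal fluorescence ratio within a 140 s kinetic read after compound addition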
CHO-K1 Ca ag – counter-screen for M1 agonists: effect in parental CHO-K1 cells. Fluo-8 calcium fluorescence; scaled to maximal ATP response, vehicle zero. activation, % at 3 µM. 360,000 tested, 0.48% active. AID 602248, 2012; in the data active means activation above about 15%;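 further: untransfected CHO-K1 host cells lacking M1 receptor as counterscreen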
M1 antag – human M1 muscarinic receptor antagonists, primary screen, CHO-K1 cells, Fluo-8 calcium fluorescence, 1536-well. AID 588852, 2011. CHO-K1 hM1, ACh EC80 antagonist. inhibition, % at 3 µM. 360,000 tested, 1.3% active. Muscarinic acetylcholine receptor M1 (Homo sapiens), P11229;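 active means percent inhibition above its own plate's cutoff, namely the mean of that plate's compound wells plus 3 SD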;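 further: peak over basal fluorescence ratio during 140 s after agonist addition; 0% = ACh EC80 plus DMSO and 100% = DMSO alone without agonist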
M1 PAM parental – nonselective calcium activators in parental CHO-K1 cells, primary screen, counter-screen for M1 PAM project, cell-based, Fluo-8 calcium fluorescence, full deck, 1536-well | 360,000 tested, 0.02% active | ATP EC20; 0% at ATP EC20, 100% at ATP max | AID 602247, 2012 | activation, % at 3 µM;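 active means activation above the run cutoff, the mean activation of all test compounds plus 3 SD, cut at about 40% in these data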;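 further: peak over basal fluorescence ratio in a 140 s read after ATP addition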
An asterisk follows results filed as active; . = not tested or not shown.

SMILES	CHO-K1 Ca antag	CHRM1 PAM	M1 ag	CHO-K1 Ca ag	M1 antag	M1 PAM parental
CN(C)c1ccc(O)c2c1CC1CC3[C@@H](N(C)C)C(=O)C(C(N)=O)=C(O)[C@]3(O)C(=O)C1=C2O (some centres undefined)	11.5	8.0	-1.0	-0.2	-27.6	-4.0
CCCn1c(CN2CCN(C(=O)c3ccco3)CC2)nc2cc(S(=O)(=O)N(C)C)ccc21	-0.5	3.9	-5.7	0.8	-17.3	-3.6
CCOC(=O)C1(CCCc2ccccc2)CCN(Cc2nccn2CC)CC1	18.0	-28.7	-10.1	3.0	48.4*	-11.5
CC1CN(C(=O)c2cc(S(=O)(=O)N3CCCCC3)ccc2Cl)CC(C)O1 (centres undefined)	-9.6	2.9	-2.1	0.8	0.8	11.6
CC(C)N1CCN(c2ccncc2S(=O)(=O)N2CCCCC2)CC1	1.6	-28.9	-7.0	1.6	97.5*	12.7
CN1CCC(CC(C(=O)N2CCCC2)(c2ccccc2)c2ccccc2)C1 (centres undefined)	-6.8	-26.7	-8.2	0.8	60.5*	-17.3
CCOC(=O)C(Cc1ccccc1)C(=O)Nc1ccc(N(CC)CC)cc1 (centres undefined)	-2.0	-25.0	-7.2	3.5	32.9*	15.3
O=C(NCc1cccs1)c1nc(-c2cccs2)no1	10.4	2.1	-7.1	0.2	-1.1	-4.8
CC(=O)c1c(C)oc2ccc(N(C(C)=O)S(=O)(=O)c3ccc(F)cc3C)cc12	-7.5	11.4	-2.9	1.1	-11.7	14.7
Cc1c(N2C(=O)c3ccc4c5c(ccc(c35)C2=O)CC4)c(=O)n(-c2ccccc2)n1C	4.7	7.6	-4.6	-0.4	-12.7	7.4
O=C(Nc1ccccc1N1CCOCC1)c1ccc(Cl)c(S(=O)(=O)NCc2ccco2)c1	0.5	-1.2	-8.1	16.6*	-0.3	8.2
CCS(=O)(=O)N1Cc2ccccc2CC1C(=O)Nc1nc(C)cs1 (centres undefined)	31.8*	6.3	-1.3	-0.5	-8.5	-10.6
O=C(NCCC1CCCCN1S(=O)(=O)c1ccc(F)cc1)C(=O)NCC1CCCO1 (centres undefined)	6.2	2.3	-2.3	0.0	-5.0	2.3
CC[N+](C)(CC)CCC(c1ccccc1)C1CCCCC1 (centres undefined)	-8.2	-29.3	-9.1	0.8	99.7*	28.5
N#Cc1cccc(NC(=O)CSc2ccc3c4c(cccc24)C(=O)c2ccccc2-3)c1	17.4	-15.7	44.4*	12.6	32.0*	4.4
COC(=O)C1=C(C)OC(N)=C(C#N)C1c1cc2cc(C)ccc2nc1Cl (centres undefined)	17.3	-21.1	23.8*	8.3	16.1	-6.0
COc1ccc(S(=O)(=O)N(C)C[C@H]2OCCCC[C@H](C)Oc3ccc(NC(=O)Nc4ccc(F)cc4)cc3C(=O)N([C@H](C)CO)C[C@H]2C)cc1	-20.9	7.0	-2.7	0.1	-16.3	26.8
CCOC(=O)c1sc(NC(=O)C2CCC2)cc1C	26.4*	5.4	-7.0	-0.5	2.5	-9.5
Cc1nc2ccc(C(=O)OCC(=O)N(C)c3ccccc3)cc2nc1C	-4.8	2.2	-4.3	0.2	0.2	-5.8
C/C=C(\C)C(=O)OC1[C@H](OC(C)=O)C2(CO)C(CC1(C)C)C1=CCC3C4(C)CCC(O[C@@H]5O[C@H](C(=O)O)[C@@H](O[C@@H]6O[C@H](CO)[C@@H](O)[C@H](O)[C@H]6O)[C@H](O)[C@H]5O[C@H]5O[C@H](CO)[C@@H](O)[C@H](O)[C@H]5O)[C@](C)(CO)C4CCC3(C)[C@]1(C)C[C@H]2O (some centres undefined)	101.8*	-36.5	92.8*	98.2*	104.2*	-19.5
CC1=[N+](C)N(c2ccccc2)C(=O)C1N=C/C=C/c1ccccc1 (centres undefined)	-5.0	-26.0	-7.1	0.9	98.9*	9.2
CN(CCOc1ccc(Cl)cc1)C(=O)c1cc(-c2ccco2)nc2ccccc12	24.5*	-10.9	-0.6	9.4	37.8*	-2.9
COc1ccc(C)cc1NC(=O)C(OC(=O)CNC(=O)c1cccc(F)c1)c1ccccc1 (centres undefined)	30.6*	11.5	-6.7	-0.1	-4.2	-16.4
Nc1ccc(NC(=O)c2ccccc2)c2c1C(=O)c1ccccc1C2=O	26.0*	-1.8	-3.8	-0.1	8.7	-9.5
COc1ccc(CNC(=O)C(c2ccco2)N(C(=O)CNS(=O)(=O)c2ccccc2)c2ccccc2C)cc1 (centres undefined)	11.1	-4.6	-7.0	53.5*	6.6	13.7
SMILES	CHO-K1 Ca antag	CHRM1 PAM	M1 ag	CHO-K1 Ca ag	M1 antag	M1 PAM parental
COc1ccc(CN2CCCC(C(=O)c3cccc(C(F)(F)F)c3)C2)cc1O (centres undefined)	-6.4	-36.2	-14.7	0.5	30.8	12.8
COc1ccc(Cn2c(-c3ccc(Br)cc3)c[n+]3ccccc23)cc1	-12.4	-28.6	-11.3	-0.3	41.6*	25.0
COc1ccc(CCN2CC(C(=O)NCCc3ccccn3)CCC2=O)cc1 (centres undefined)	6.2	2.0	1.5	-0.1	-1.6	-20.4
CCOC(=O)C1CCCN(Cc2nc(N)nc(Nc3ccccc3)n2)C1 (centres undefined)	14.4	-9.4	31.3*	-0.1	12.6	0.1
COc1cccc(CN2CCCC(C(=O)Nc3ccc(-c4cscn4)cc3)C2)c1 (centres undefined)	-4.4	-19.6	-2.8	4.7	34.6*	-3.0
CC1(C)OC(=O)C2=C(C[C@@H](CCc3ccccc3)O[C@H]2CCc2cccc(Cl)c2)O1	-15.8	.	.	-0.2	.	-2.0
O=C(CNC(=O)COc1ccccc1)NCCN1CCOCC1	-16.1	5.0	-2.9	0.1	-2.6	5.0
Cc1cc(NC(=O)c2ccccc2)ccc1NC(=O)Cc1ccccc1	-8.9	10.2	-0.7	1.4	-14.8	11.6
N#CC1=C(N)SC(N)=C(C#N)C1Cc1ccccc1	-10.4	-4.0	6.0	7.4	-0.1	9.3
CC(C)(C)C(=O)OC/C(N)=N/OC(=O)c1ccc(Cl)cc1	-8.7	6.8	-1.7	16.4*	-13.7	23.1
COc1cc2c(cc1OC)CN(C(=O)CNS(=O)(=O)c1ccc(C)c(C)c1)CC2	-11.3	9.3	-6.0	1.5	-6.4	20.5
Cc1cccc(NS(=O)(=O)c2cc3c4c(c2)CC(=O)N4CCC3)c1C	-9.3	11.2	2.3	3.0	-8.3	13.0
CCCCN1C(=N)N([C@@H](C)CN2CCC[C@H]2CN2C(N)=NC[C@@H]2Cc2ccccc2)C[C@H]1Cc1ccccc1	-2.0	-40.1	-13.3	-0.1	93.8*	-6.3
CCC(=O)NC(=S)Nc1ccc(S(=O)(=O)NC(C)=O)cc1	28.9*	-7.0	-1.5	-0.2	12.7	-11.9
Cc1noc(C)c1S(=O)(=O)N(C)C[C@H]1Oc2ccc(NC(=O)Cn3cnnn3)cc2C(=O)N([C@H](C)CO)C[C@@H]1C	-12.8	2.3	-4.3	0.2	-0.8	-4.4
CCCCNc1c(-c2ccc(OC)c(Sc3ccc(OC)cc3)c2)nc2cnccn12	3.5	-2.7	-0.5	1.6	7.2	-11.5
CC1CCN(C(=O)CN2C(=O)NC(C)(c3ccc4ccccc4c3)C2=O)CC1 (centres undefined)	-22.9	11.6	1.4	5.9	-12.5	14.8
